# Reference: PubChem BioAssay AID1578 (Sanford-Burnham Center for Chemical Genomics, 2009)
# The whole screen tested about 290,000 compounds, of which about 3,000 (1%) were called active. For the sample, actives were picked, then their nearest neighbours and some compounds at random. Values without a mark were called inactive. Rule as the data show it: active = inhibition mostly above about 36% (no sharp cut-off); inactive = mostly below about 34%.
# Assay: inhibition of NOD1-driven NF-kB reporter – cell-based, luminescence, uHTS, primary screen (AID 1578);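 also: HEK-293T reporter cells stimulated with the NOD1 agonist gamma-tri-DAP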
# Settings: NOD1-driven NF-kB luciferase reporter cells, at 4 µM, hits give high values
row,Compound,inhibition
1,O=C(NNC(=S)Nc1ccc(Cl)c(Cl)c1)c1cccc([N+](=O)[O-])c1,-11.1%
2,Cn1c(N/N=C/c2cccs2)nc2c1c(=O)n(Cc1ccccc1)c(=O)n2C,-22.5%
3,COc1cc2c3c(c1)C1(C(=O)N3C(C)(C)C=C2C)C(C#N)=C(N)Oc2cc(C)oc(=O)c21 (stereo unspecified),-10.4%
4,COc1cc(-c2cc(C(=O)Nc3ccc(O)cc3)c3ccccc3n2)cc(OC)c1OC,6.4%
5,O=C(CCc1ccccc1)NC(NC(=S)Nc1ccc(Cl)cc1)C(Cl)(Cl)Cl (stereo unspecified),19.9%
6,O=C(c1ccc(CSc2ccc(Cl)cc2)cc1)N1CCCC1,-3.6%
7,Cc1ccc2c(=O)cc(C(=O)NC3CCS(=O)(=O)C3)oc2c1 (stereo unspecified),-12%
8,N#CCSc1nc2c(sc(=S)n2Cc2ccco2)c(=O)n1-c1ccc(F)cc1,66.5% (active)
9,Cn1c2ccccc2c(=O)c2ccc(C#CC3(O)CCCCC3)cc21,82% (active)
10,COc1ccc(C(=O)n2c(N)nc3ccccc32)cc1OC,-61.2%
11,c1cncc(-c2nnc(C3CCCCC3)o2)c1,11.8%
12,COc1cccc(CNS(=O)(=O)c2ccc3c(c2)CC(C)N3C(=O)C2CC2)c1 (stereo unspecified),11.6%
13,O=C(NCCNC(=O)c1ccco1)c1ccco1,5%
14,COC(=O)C1C(=O)c2c(n[nH]c2C)CC1(C)C (stereo unspecified),-14.2%
15,CC(C)(C)c1ccc(OCc2ccc(C(=O)NN)o2)cc1,-4.2%
16,C=C1C(=O)C=C2CN(C(=O)c3ccccc3)[C@@](Cc3ccc(F)cc3)(C(=O)OC)[C@@H]12,98.5% (active)
17,O=C(Cc1c[nH]c2ccccc12)Nc1ccc(N2CCOCC2)cc1,-30.3%
18,CCN(C(=O)Cn1c(=O)oc2ccccc21)C1CCS(=O)(=O)C1 (stereo unspecified),-9.7%
19,CCC(=O)Nc1ccc(Cl)c(NC(=O)c2cccc(OC)c2)c1,-28.2%
20,O=C(CSc1ccccn1)Nc1nonc1[N+](=O)[O-],57.6% (active)
21,COc1ccc(C)cc1N=Nc1ccc(O)c2ncccc12,-31.6%

row,Compound,inhibition
1,O=C(CNS(=O)(=O)c1ccccc1)NCC(=O)OCc1ccc(Cl)cc1,-12.2%
2,CCOc1ccc(CCNC(=O)C2CCC(=O)N2C2CCCCC2)cc1OCC (stereo unspecified),6%
3,COc1cc(NC(=O)/C=C/c2ccccc2[N+](=O)[O-])cc(OC)c1,-36.1%
4,Cc1cccc(N2C(=O)c3cccc4c(N)ccc(c34)C2=O)c1,26.2% (active)
5,COc1ccccc1-c1noc(CCCC(=O)N2CCOCC2)n1,-3.7%
6,Cc1ccsc1/C=N/N1CCOCC1,-33.4%
7,COc1ccc(C(=O)Nn2c(SCC(=O)NCc3ccco3)nc3ccccc3c2=O)cc1,-0.3%
8,CCCCc1nn2c(N)c(/C=C3\C=Nc4ccccc43)c(=O)nc2s1,79.1% (active)
9,COc1ccccc1/C=C/C(=O)c1ccccc1,-6.9%
10,CCCC1S/C(=N/N=C/c2ccc(OC)cc2)N(Cc2ccc(OC)cc2)C1=O (stereo unspecified),12.9%
11,COc1ccc(C(CC(=O)O)NC(=O)C2CCCCC2)cc1 (stereo unspecified),19.1%
12,COCCNC(=O)c1ccc(C)c(NC(=O)C2=C(C)OCCS2)c1,-9.9%
13,COc1ccc2c(C)cc(SCC(=O)Nc3cccnc3Cl)nc2c1,-12.9%
14,COc1ccc2c(c1)c1ccc3c(c1n2C)C(=O)C=CC3=O,0.4%
15,Cc1cc(-c2ccc(C(C)C)c(S(=O)(=O)N3CCN(c4ccccc4)CC3)c2)on1,0%
16,Cc1cc(C(=O)Nc2nnc(C(F)(F)F)s2)cs1,-7.7%
17,CCOc1cc(/C=C2/C(=O)ON=C2C)cc(Br)c1O,25.8%
18,O=C(N/N=C\c1cccc([N+](=O)[O-])c1O)C1COc2ccccc2O1 (stereo unspecified),-14.4%
19,CN(CC(=O)N1CCN(c2ccc(F)cc2)CC1)S(=O)(=O)c1ccc2c(c1)c(=O)n(C)c(=O)n2C,-11.7%
20,COc1cccc(OCC(O)CNC(C)c2ccccc2)c1 (stereo unspecified),-39.9%
21,C/C(=N\N=C(/N)SC1CC(=O)N(c2ccc(Cl)cc2)C1=O)c1cccs1 (stereo unspecified),-4.8%

row,Compound,inhibition
1,C=CCn1cc(C(=O)OCC)c(=O)c2cc(F)c(F)cc21,2.3%
2,Cc1cc(NC(=O)CSc2nc3ccccc3c(=O)n2Cc2ccccc2)no1,5%
3,COc1ccc(-c2cn(-c3ccccc3)c(=S)[nH]2)cc1OC,-4.4%
4,Cc1cc(C(=O)N/N=C/c2c(C)nn(-c3ccccc3)c2Cl)n[nH]1,-4.6%
5,Cc1ccc(C(=O)Nc2cccc(C(F)(F)F)c2)cc1Nc1cnccn1,-3.7%
6,C=CCC(O)(CCN1CCCCC1)c1ccccc1 (stereo unspecified),-19.4%
7,O=C(NCC(O)c1ccc2ccccc2c1)c1c(F)cccc1F (stereo unspecified),-2.4%
8,O=C1CC(N2CCC(c3nc4ccccc4[nH]3)CC2)C(=O)N1Cc1ccccc1 (stereo unspecified),-24.3%
9,CCOc1ccccc1Nc1ncnc2ccc(Br)cc12,-11.1%
10,COc1ccccc1N1CCN(C(=O)CSc2nc3ccccc3nc2N2CCC(C)CC2)CC1,58.1% (active)
11,CCC(=O)c1ccc(Oc2ccc(C(=O)c3ccc(C)cc3)cc2[N+](=O)[O-])cc1,40.1%
12,Cc1ccc2nc(NC(=O)c3ccc(-c4nc5ccccc5s4)s3)sc2c1,-74.1%
13,CCOC(=O)N1CCC(NC(=O)CN2C(=O)CSc3nc(C)cc(C)c32)CC1,-2.4%
14,O=C(NCCCN1CCN(c2ccccc2F)CC1)C1CC(=O)N(C2CCCC2)C1 (stereo unspecified),14.3%
15,C=CCSC1=C(C#N)C(c2ccccc2Cl)C(C(=O)c2cccs2)C(O)(C(F)(F)F)N1 (stereo unspecified),63.3%
16,COCCNC(=S)Nc1ccccc1Cc1ccccc1,45.2% (active)
17,O=C(c1ccc(Br)cc1)C(CN1CCOCC1)c1ccccc1 (stereo unspecified),5.4%
18,C=CCn1c(=O)c2c3c(sc2n2c(Nc4ccc(C(=O)OCC)cc4)nnc12)CCCC3,-30.7%
19,O=Cc1ccccc1OCc1ccc2c(c1)OCO2,16.8%
